Assay outcomes deposited in PubChem by National Center for Advancing Translational Sciences (NCATS).
An excerpt weighted towards active compounds, which were near 10% of everything screened.
PNC assembly inh: blocks assembly of the perinucleolar compartment | PC3M PTB-GFP, PNC prevalence imaging, 16 h; stronger effect = lower value | AID 2417 | 140,000 tested, 3.1% active | activity change (PNC), negative = inhibition, % at 10 µM;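 active means readout at or below -70, meaning at least 70% loss of cells showing the perinucleolar compartment, a nuclear body marking cancer cells; inconclusive means readout between -30 and a set limit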;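 further: plate controls were DMSO wells for no effect and camptothecin positive control wells for full effect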
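Compounds are pinned in duplicate onto adhered PC3M cells stably expressing GFP-tagged PTB and incubated 16 h at 37 C. Cells are then fixed, nuclei stained with Hoechst, and PNC-positive cells counted.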
Lamin A splicing: changes lamin A minigene splicing in HeLa cells; HeLa LMNA splicing GFP/RFP minigene ratio, 48 h; Potency, µM (doses to about 46.1 µM), for the others: at the highest dose ratio change, negative = inhibition, most hits filed as inhibitors; 200,000 tested, 0.01% active; AID 1487; active means well fitted inhibition curve with a large enough effect in the signal ratio, with a control signal flat, not every such curve was filed as active; inconclusive means small, poorly fitted or top-dose-only effect, or effect the other way, or a change in a side signal; the % refers to the signal ratio; further: potency means the concentration at half of the fitted maximal effect
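Read-out is the ratio of GFP to DsRed2 object intensity, acquired by 488 nm laser-scanning cytometry on HeLa lamin A-EGFP minigene reporter cells. Compound incubation 48 hrs at 37 °C in Opti-MEM with 2% FBS; DMSO 0.5% final.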
HPGD block: blocks human HPGD enzyme activity; P15428; 150,000 tested, 4.3% active; Potency, µM, for the others: top-dose activity change, negative = inhibition, usual class: inhibitors; purified HPGD, NADH fluorescence kinetic, PGE2 substrate; further: potency means the concentration at half of the fitted maximal effect
Target sequence (P15428 whole entry, looked up): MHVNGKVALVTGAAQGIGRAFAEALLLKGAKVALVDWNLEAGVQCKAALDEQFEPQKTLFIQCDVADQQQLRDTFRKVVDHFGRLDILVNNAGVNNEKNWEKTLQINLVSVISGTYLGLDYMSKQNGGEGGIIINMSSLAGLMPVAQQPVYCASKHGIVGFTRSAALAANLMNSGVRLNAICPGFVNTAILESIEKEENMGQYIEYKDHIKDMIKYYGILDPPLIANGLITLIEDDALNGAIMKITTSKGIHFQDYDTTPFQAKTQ
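20 nM HPGD preincubated 15 min at room temperature with compound in 50 mM Tris-HCl pH 8, 0.01% Tween 20. Started with 1 mM NAD+ and 30 uM prostaglandin E2; NADH fluorescence (360/450 nm) read 5 times over 30-s intervals, last minus first.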
12-hLO inh: inhibitors of human 12-lipoxygenase (ALOX12); 150,000 tested, 0.12% active; P18054; purified 12-hLO, xylenol orange hydroperoxide absorbance; Potency, µM (top dose mostly 57.1 µM), for the others: at the highest dose activity change, negative = inhibition, most hits filed as inhibitors; active means well fitted inhibition curve with a large enough effect; inconclusive means small, poorly fitted or top-dose-only effect; further: potency means the concentration at half of the fitted maximal effect; nearly all actives have a fitted effect of over 55% in size
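Hydroperoxide output read as Fe(III)-xylenol orange absorbance, 573-to-405 nm ratio, after 30 min reaction with 40 uM arachidonic acid. Enzyme: 150 nM purified human 12hLO, 15 min compound preincubation; 25 mM Hepes pH 7.0, room temperature.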
ALDH1A1 inh: inhibitors of human aldehyde dehydrogenase 1A1; P00352; Purified ALDH1A1, NADH fluorescence, propionaldehyde substrate; Potency, µM (top dose mostly 75.3 µM), for the others: top-dose activity, negative = inhibition, actives largely listed as inhibitors; 220,000 tested, 7.3% active; AID 1030;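 further: potency means the concentration at half of the fitted maximal effect; plate controls were no enzyme wells and a reference inhibitor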
Target sequence (P00352 whole entry, looked up): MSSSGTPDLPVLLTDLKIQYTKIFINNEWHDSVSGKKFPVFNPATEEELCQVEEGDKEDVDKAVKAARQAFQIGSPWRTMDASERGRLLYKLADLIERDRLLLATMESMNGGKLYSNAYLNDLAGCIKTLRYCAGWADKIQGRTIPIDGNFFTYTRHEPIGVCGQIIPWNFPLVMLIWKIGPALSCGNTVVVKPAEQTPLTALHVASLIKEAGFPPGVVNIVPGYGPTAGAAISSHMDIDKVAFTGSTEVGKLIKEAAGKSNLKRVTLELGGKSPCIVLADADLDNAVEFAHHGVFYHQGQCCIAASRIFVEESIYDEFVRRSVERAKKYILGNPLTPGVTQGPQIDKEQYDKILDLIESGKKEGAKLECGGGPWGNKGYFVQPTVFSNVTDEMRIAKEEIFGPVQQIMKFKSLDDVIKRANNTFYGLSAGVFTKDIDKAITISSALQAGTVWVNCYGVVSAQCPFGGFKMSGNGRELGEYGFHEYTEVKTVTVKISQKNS
Active calls of the source: *; [ ] = dose if it differs, or a comment. Unless noted, the call rests on the fitted dose curve; in most records, active means well fitted inhibition curve with a large enough effect (not every such curve was filed as active); inconclusive means small, poorly fitted or top-dose-only effect, or another doubt; inactive means no such curve, though single readings can be large or run the other way. Unless noted, on the % scale 0 is the no-effect control and ±100 the full control effect.

Results for O=C1NCCC/C1=N/Nc1cc(F)ccc1F ?
ALDH1A1 inh: 5%

What do the screens show for `CN(c1ccc(C(=O)NCc2cccnc2)cc1)S(C)(=O)=O`?
PNC assembly inh: -100*; Lamin A splicing: inconclusive; HPGD block: -8%; 12-hLO inh: -3%; ALDH1A1 inh: 11%

What do the screens show for `CCn1c(SCC(=O)NCc2ccco2)nc2cccnc21`?
PNC assembly inh: 6; Lamin A splicing: -7%; HPGD block: inconclusive; 12-hLO inh: 4%; ALDH1A1 inh: -14%

How did O=[N+]([O-])c1ccc(N2CCOCC2)nc1 do in these assays?
PNC assembly inh: 5; Lamin A splicing: 24%; HPGD block: inconclusive; 12-hLO inh: -27%; ALDH1A1 inh: inconclusive

How did O=C1[C@@H]2[C@H]3[C@H](O)[C@H](O)C/C(=N/OC[C@@H](O)COCc4ccco4)[C@@H]3CC[C@H]2C(=O)N1c1ccc(F)cc1F do in these assays?
ALDH1A1 inh: 3%[13.5 µM]

Results for Cc1ccccc1N1C(=O)CC(Sc2nnc(-c3ccccc3)o2)C1=O (centres undefined) ?
PNC assembly inh: -24; Lamin A splicing: 14%; HPGD block: -29%; 12-hLO inh: -8%; ALDH1A1 inh: 7.9µM*

How did CC(C)c1ccc(NC(=O)C(c2ccccc2)N2CCN(C(=O)c3ccco3)CC2)cc1 (centres undefined) do in these assays?
PNC assembly inh: -23; Lamin A splicing: 2%; HPGD block: -17%; 12-hLO inh: 3%; ALDH1A1 inh: 13µM*

How did Cc1ccc(-c2nn(C)c(=O)c3ccccc23)cc1CNC(=O)CN1CCOCC1 do in these assays?
PNC assembly inh: 13; Lamin A splicing: 2%; HPGD block: 20µM*; 12-hLO inh: 1%; ALDH1A1 inh: inconclusive

How did CCN1C(=O)/C(=C/c2ccc(N3CCCC3)cc2)NC1=S do in these assays?
PNC assembly inh: 25; Lamin A splicing: -11%; HPGD block: -18%; 12-hLO inh: -27%; ALDH1A1 inh: 13µM*

How did C=CCNC(=S)Nc1cccc2ccccc12 do in these assays?
PNC assembly inh: -96*; Lamin A splicing: -6%; HPGD block: -16%; 12-hLO inh: -9%; ALDH1A1 inh: -11%

Results for Cc1ccccc1-n1c(C)nnc1SCC(=O)NNC(=O)c1ccccc1 ?
PNC assembly inh: inconclusive; Lamin A splicing: -9%; HPGD block: -10%; 12-hLO inh: -2%; ALDH1A1 inh: -16%

How did N#Cc1c(-c2cccnc2)c2c([nH]c1=S)CCCC2 do in these assays?
PNC assembly inh: 22; Lamin A splicing: -4%; 12-hLO inh: -19%; ALDH1A1 inh: inconclusive

How did CC1(CCc2ccccc2)NC(=S)N(c2ccc(Cl)cc2)N1 (centres undefined) do in these assays?
PNC assembly inh: -5; Lamin A splicing: inconclusive; HPGD block: 1µM*; 12-hLO inh: inconclusive; ALDH1A1 inh: 7.1µM*

Results for COc1ccccc1NC(=O)CNS(=O)(=O)c1ccccc1 ?
PNC assembly inh: -1; Lamin A splicing: -6%; HPGD block: -6%; 12-hLO inh: 0%; ALDH1A1 inh: inconclusive

Results for C/C(CC(=O)Nc1ccc([N+](=O)[O-])cc1)=N/NC(=O)C1CC12CCC2 (centres undefined) ?
Lamin A splicing: -13%[46 µM]; ALDH1A1 inh: inconclusive

Results for CCn1c(C(c2ccccc2)c2ccccc2)n[nH]c1=S ?
PNC assembly inh: -23; Lamin A splicing: 0%; HPGD block: -11%; 12-hLO inh: 1%; ALDH1A1 inh: inconclusive

What do the screens show for `Cc1cc(C(=O)CN2C(=O)NC3(CCCc4sccc43)C2=O)c(C)n1-c1ccccc1` (centres undefined)?
PNC assembly inh: -3; Lamin A splicing: inconclusive; HPGD block: -12%; 12-hLO inh: 0%; ALDH1A1 inh: 28µM*

Results for N#CC1=C(SCc2ccccc2)NC(=O)CC1c1ccco1 (centres undefined) ?
PNC assembly inh: -2; Lamin A splicing: inconclusive; HPGD block: -28%; 12-hLO inh: -10%; ALDH1A1 inh: 22µM*

What do the screens show for `O=[N+]([O-])c1cccc(/C=N/n2c(-c3cccnc3)n[nH]c2=S)c1`?
PNC assembly inh: 20; Lamin A splicing: inconclusive; HPGD block: 20µM*; 12-hLO inh: -1%; ALDH1A1 inh: 10µM*

Results for COc1ccc(NC2c3ncccc3C(=O)N2Cc2ccccc2)c(OC)c1 (centres undefined) ?
PNC assembly inh: -100*; Lamin A splicing: -1%; HPGD block: -18%; 12-hLO inh: -5%; ALDH1A1 inh: -17%

How did COc1cc(Cl)c(NS(=O)(=O)c2ccc(-c3coc(C)n3)cc2)c(OC)c1 do in these assays?
Lamin A splicing: -12%[46 µM]

How did C[C@@H](CCCCC(=O)Nc1ccc(C(F)(F)F)cc1)NCCc1cnc[nH]1 do in these assays?
HPGD block: 4%; 12-hLO inh: -9%; ALDH1A1 inh: 2%

How did COc1cccc(Cn2c(=O)c(-c3ccc(F)cc3)nc3cnc(N(C)C)nc32)c1 do in these assays?
Lamin A splicing: 4%; ALDH1A1 inh: inconclusive

What do the screens show for `O=C(CCn1cccn1)Nc1ccc(Br)cc1F`?
Lamin A splicing: 22%[46 µM]

Results for Cc1nc2oc(C(=O)c3ccccc3)c(N)c2c2c1COC(C)(C)C2 ?
PNC assembly inh: -14; Lamin A splicing: -6%; HPGD block: -12%; 12-hLO inh: 5%; ALDH1A1 inh: 14µM*

Results for COc1cc(C(N)=O)cc(Cl)c1OC ?
ALDH1A1 inh: 1%

Results for Cn1cnnc1SCC(=O)NCCc1ccc(Cl)cc1Cl ?
Lamin A splicing: inconclusive; ALDH1A1 inh: 5%

How did O=C(O/N=C1\CCCCC1c1ccc([N+](=O)[O-])cc1[N+](=O)[O-])c1c(F)cccc1F (centres undefined) do in these assays?
PNC assembly inh: 72; Lamin A splicing: 4%; HPGD block: -5%; 12-hLO inh: -3%; ALDH1A1 inh: 18µM*

Results for O=C(NCc1ccccc1)C1COc2ccccc2O1 (centres undefined) ?
PNC assembly inh: inconclusive; Lamin A splicing: -6%; HPGD block: 11µM*; 12-hLO inh: -7%; ALDH1A1 inh: -1%

Results for CCOC(=O)c1c(NC(=O)OC)sc2c1CCC2 ?
PNC assembly inh: 10; Lamin A splicing: 1%; HPGD block: -4%; 12-hLO inh: 1%; ALDH1A1 inh: -14%

Results for CCCCOC(=O)C1=C(C)NC2(O)c3ccccc3C(=O)C12O (centres undefined) ?
PNC assembly inh: 8; Lamin A splicing: 14%; HPGD block: -9%; 12-hLO inh: -1%; ALDH1A1 inh: 8.9µM*

Results for Cn1cccc1C(=O)N1CCC[C@@]2(CCN(c3ncccn3)C2)C1 ?
HPGD block: -11%; 12-hLO inh: 1%; ALDH1A1 inh: -13%

Results for Cc1nc(CS(=O)(=O)c2ccccc2)cc(Sc2ccc(Cl)cc2Cl)n1 ?
PNC assembly inh: inconclusive; Lamin A splicing: inconclusive; HPGD block: -2%; 12-hLO inh: -2%; ALDH1A1 inh: inconclusive

How did O=[N+]([O-])c1cc(-c2nnc(N3CCOCC3)c3ccccc23)ccc1N1CCOCC1 do in these assays?
Lamin A splicing: -15%[46 µM]; ALDH1A1 inh: 10µM*

How did CCOc1ccccc1-n1cnc2cc(C(=O)NCc3ccco3)ccc21 do in these assays?
PNC assembly inh: -30; Lamin A splicing: 10%; HPGD block: 16µM*; 12-hLO inh: -1%; ALDH1A1 inh: -16%

How did CN1CCN(c2oc(-c3ccco3)nc2S(=O)(=O)c2ccccc2)CC1 do in these assays?
PNC assembly inh: 4; Lamin A splicing: 3%; HPGD block: -16%; 12-hLO inh: 1%; ALDH1A1 inh: 28µM*

What do the screens show for `COc1ccc(/C=C2\C(=O)N(c3c(Cl)cc(Cl)cc3Cl)N=C2NC(=O)c2cccc([N+](=O)[O-])c2)cc1`?
PNC assembly inh: 18; Lamin A splicing: -9%; HPGD block: 22µM*; 12-hLO inh: 4%; ALDH1A1 inh: inconclusive
